# Data from PubChem BioAssay (Tox21).
# Where “and” joins values, the source holds several entries; their conditions need not be identical. Equal entries are not always repeated. Inconclusive results are not listed. Values without a mark were called inactive. Calls of active or inactive are those of the source. Calls follow the shape of the full dose curve.
# Assay: qHTS assay for small molecule agonists of the p53 signaling pathway - cell viability (AID 651633); also: nearly all actives have a fitted effect of over 30% in size;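 as to activity change, negative = cytotoxicity: p53RE-bla HCT reporter cells with a stable beta-lactamase p53 reporter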
# Conditions: p53RE-bla HCT-116 viability, ATP luminescence, 16 h; series mostly up to 83.3 µM; activity change, negative = cytotoxicity: at the top concentration
# How it was run: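 p53RE-bla cells were treated with compound for 16 hours at 37 C. Cytotoxicity was then measured as CellTiter-Glo luminescence after 30 min at room temperature.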
# % is scaled to controls: 0 for no effect and ±100 for the full control effect; potency is read from the fitted curve at half-maximal effect.
Compound,"activity change, negative = cytotoxicity",Potency
Oc1ccc(Cl)c2c1CCC2,19.7%,–
O=c1[nH]c(=O)n([C@H]2C[C@H](O)[C@@H](CO)O2)cc1/C=C/Br,7.21%,–
Nc1nc(/C(=C/CC(=O)O)C(=O)N[C@@H]2C(=O)N3C(C(=O)O)=CCS[C@H]23)cs1,19%,–
SC1CCCCC1,-21.1% [at 95.3 µM],–
C[C@H](Cc1ccc(O)c(O)c1)[C@@H](C)Cc1ccc(O)c(O)c1,5.95%,–
COc1cccc2c1[C@@H]1CN(CCCCn3c(=O)[nH]c4c(sc5ncc(-c6ccccc6)nc54)c3=O)C[C@@H]1CO2,–,29.8 µM (active)
CON=C1C[C@]2(C[C@@H]3C[C@@H](C/C=C(\C)C[C@@H](C)/C=C/C=C4\CO[C@@H]5[C@H](O)C(C)=C[C@@H](C(=O)O3)[C@]45O)O2)O[C@H](/C(C)=C/C(C)C)[C@H]1C,–,11.9 µM (active) and 8.41 µM (active)
CC(C)[N+]1(C)[C@@H]2CC[C@H]1CC(OC(=O)C(CO)c1ccccc1)C2 (some centres not stated),–,inactive
CC(C)Cc1ccc([C@H](C)C(=O)O)cc1,13.4%,–
Cc1ccc(C(C)(C)c2ccc(C)cc2)cc1,8.27%,–
Nc1c(CC(=O)O)cccc1C(=O)c1ccccc1,–,inactive
CC(=O)NC[C@H]1CN(c2ccc(N3CCOCC3)c(F)c2)C(=O)O1,2.88%,–
CCCCCCCCCCCCN1CCCC1=O,–,61.1 µM (active)
O=C(O)COc1ccc(C(=O)c2cccs2)c(Cl)c1Cl,–,inactive
O=C1CCC(c2ccc(-n3ccnc3)cc2)=NN1,12.5%,–
O=[N+]([O-])c1ccc(O)c2ncccc12,–,26.6 µM (active)
CC(C)C[C@H](NC(=O)[C@@H](COC(C)(C)C)NC(=O)[C@H](Cc1ccc(O)cc1)NC(=O)[C@H](CO)NC(=O)[C@H](Cc1c[nH]c2ccccc12)NC(=O)[C@H](Cc1cnc[nH]1)NC(=O)[C@@H]1CCC(=O)N1)C(=O)N[C@@H](CCCN=C(N)N)C(=O)N1CCC[C@H]1C(=O)NNC(N)=O,–,inactive
CC[C@@H](C(=O)[C@@H](C)[C@@H](O)[C@H](C)CCc1ccc(C)c(O)c1C(=O)O)[C@H]1O[C@](CC)([C@H]2CC[C@](O)(CC)[C@H](C)O2)C[C@@H]1C,–,26.6 µM (active)
CCCCC/C=C\C=C\C(=O)OCC,–,56.8 µM (active)

Compound,"activity change, negative = cytotoxicity",Potency
CCCn1c(=O)[nH]c(=O)c2[nH]cnc21,14%,–
CO[C@H]1C[C@@H]2CC[C@@H](C)[C@@](O)(O2)C(=O)C(=O)N2CCCC[C@H]2C(=O)O[C@H]([C@H](C)C[C@@H]2CC[C@@H](O)[C@H](OC)C2)CC(=O)[C@H](C)C=C(C)[C@@H](O)[C@@H](OC)C(=O)[C@H](C)C[C@H](C)/C=C/C=CC=C1C,–,21.1 µM (active) and 23.7 µM (active)
CC(=O)OCC(=O)[C@@]1(O)CC[C@H]2[C@@H]3CCC4=CC(=O)CC[C@]4(C)C3=CC[C@@]21C,5.58%,–
O=C(O)c1ccc(NC2OC[C@@H](O)[C@H](O)[C@H]2O)cc1 (some centres not stated),-13.4%,–
O=C1CCCCCCCCCCCCCC1,-22.5%,–
C/C(=C(/CCO)SSCC1CCCO1)N(C=O)Cc1cnc(C)nc1N (configuration not stated),–,inactive
CN(Cc1ccccc1)Cc1ccccc1,11.9%,–
CCCCCCCC[N+](C)(C)CCCCCCCC,–,inactive
CO[C@H](C(=O)[C@@H](O)[C@@H](C)O)C1Cc2cc3cc(O[C@H]4C[C@@H](O[C@H]5C[C@@H](O)[C@H](O)[C@@H](C)O5)[C@@H](O)[C@@H](C)O4)c(C)c(O)c3c(O)c2C(=O)[C@H]1O[C@H]1C[C@@H](O[C@H]2C[C@@H](O[C@H]3C[C@](C)(O)[C@H](O)[C@@H](C)O3)[C@H](O)[C@@H](C)O2)[C@H](O)[C@@H](C)O1 (some centres not stated),–,inactive
CC(C)(O/N=C(\C(=O)N[C@@H]1C(=O)N2C(C(=O)[O-])=C(C[n+]3ccccc3)CS[C@H]12)c1csc(N)n1)C(=O)O,11.8% [at 39.1 µM],–
Cc1cccc(C)c1NC(=O)C1CCCCN1C (configuration not stated),13.8%,–
C[C@@H]1O[C@@H]1P(=O)(O)O,22.2%,–
c1ccc2c(c1)OCC(CN1CCCCC1)O2 (configuration not stated),21.8%,–
C=C1C(=C/C=C2\CCC[C@]3(C)[C@@H]([C@H](C)CCCC(C)C)CC[C@@H]23)C[C@@H](O)C[C@@H]1O,–,29.8 µM (active)
N=C(N)n1cccn1,20.9%,–
CCCC(CCC)C(=O)OC1C[C@H]2CC[C@@H](C1)[N+]2(C)C (some centres not stated),–,inactive
C[N+](C)(C)CCOP(=O)(O)OP(=O)([O-])OC[C@H]1O[C@@H](n2ccc(N)nc2=O)[C@H](O)[C@@H]1O,–,inactive
CN(C)CCC(O)(c1ccccc1)c1ccccc1Cl (configuration not stated),7.39%,–
